# Key:
# Assay in all cases: DAPPL (digital affinity profiling via proximity ligation, sequencing); 10 mM Tris-HCl pH 7.5, 50 mM NaCl, 1 mM DTT, 4% glycerol, room temperature, 30 min; GST-TFs on glutathione beads, 16-mer random dsDNA library, 0.1% formaldehyde crosslink after washing; high values mean tight binding
# FLI1 = target: T1, FLI1 (Homo sapiens, UniProt Q01543 1-452); conditions: protein: recombinant; tags: N-terminal GST; dsDNA, one strand shown
# T1 sequence: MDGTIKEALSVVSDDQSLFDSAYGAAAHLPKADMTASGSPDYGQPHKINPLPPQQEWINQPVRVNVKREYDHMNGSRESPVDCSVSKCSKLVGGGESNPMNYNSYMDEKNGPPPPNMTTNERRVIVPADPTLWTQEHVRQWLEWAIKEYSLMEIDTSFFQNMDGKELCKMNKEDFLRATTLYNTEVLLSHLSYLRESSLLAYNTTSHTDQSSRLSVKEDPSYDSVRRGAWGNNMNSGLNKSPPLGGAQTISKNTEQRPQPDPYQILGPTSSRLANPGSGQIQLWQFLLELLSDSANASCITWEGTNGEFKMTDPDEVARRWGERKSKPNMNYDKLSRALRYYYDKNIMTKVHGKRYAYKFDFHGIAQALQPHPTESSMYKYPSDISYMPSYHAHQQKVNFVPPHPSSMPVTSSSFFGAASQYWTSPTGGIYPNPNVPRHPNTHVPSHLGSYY
# Procedure, shortened: (§1)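 Each value of binding signal is a hexamer's read frequency for a factor divided by the same hexamer's frequency in the tag-only sample. Barcoded, bead-captured GST fusions of human transcription factors made in yeast were pooled with that sample and incubated with 200 nmole of a random double-stranded 16-mer DNA library in Tris/NaCl/DTT/glycerol buffer at room temperature for 30 min. Washing, 0.1% formaldehyde crosslinking, proximity ligation, PCR and Illumina NextSeq500 sequencing followed.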
# ELK1 = target: T2, ELK1 (Homo sapiens, UniProt P19419 1-428); conditions: protein: recombinant; tags: N-terminal GST; dsDNA, one strand shown
# T2 sequence: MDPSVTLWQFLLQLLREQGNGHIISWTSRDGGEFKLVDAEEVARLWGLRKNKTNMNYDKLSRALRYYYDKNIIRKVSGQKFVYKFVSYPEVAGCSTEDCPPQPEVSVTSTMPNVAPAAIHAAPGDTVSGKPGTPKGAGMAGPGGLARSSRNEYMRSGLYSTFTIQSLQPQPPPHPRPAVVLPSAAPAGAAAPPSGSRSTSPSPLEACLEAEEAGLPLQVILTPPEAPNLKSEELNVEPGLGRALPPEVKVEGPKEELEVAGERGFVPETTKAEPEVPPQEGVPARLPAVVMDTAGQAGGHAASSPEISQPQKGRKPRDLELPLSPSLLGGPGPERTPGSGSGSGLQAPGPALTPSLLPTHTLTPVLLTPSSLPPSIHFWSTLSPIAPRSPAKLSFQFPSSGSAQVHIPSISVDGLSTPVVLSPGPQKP
# Procedure, shortened: as §1
# GABPA = target: T3, GABPA (Homo sapiens, UniProt Q06546 1-454); conditions: protein: recombinant; tags: N-terminal GST; dsDNA, one strand shown
# T3 sequence: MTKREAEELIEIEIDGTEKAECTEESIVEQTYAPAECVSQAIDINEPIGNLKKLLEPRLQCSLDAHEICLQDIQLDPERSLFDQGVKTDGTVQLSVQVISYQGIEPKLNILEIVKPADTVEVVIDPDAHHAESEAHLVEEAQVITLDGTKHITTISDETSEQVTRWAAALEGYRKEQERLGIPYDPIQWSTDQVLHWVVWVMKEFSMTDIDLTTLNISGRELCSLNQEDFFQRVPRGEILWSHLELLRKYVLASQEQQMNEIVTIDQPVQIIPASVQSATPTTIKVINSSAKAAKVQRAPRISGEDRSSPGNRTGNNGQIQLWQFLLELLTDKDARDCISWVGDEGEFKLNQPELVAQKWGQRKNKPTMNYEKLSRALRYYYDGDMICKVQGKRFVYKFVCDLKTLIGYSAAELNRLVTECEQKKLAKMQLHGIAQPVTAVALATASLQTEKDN
# Procedure, shortened: as §1
# ERG = target: T4, ERG (Homo sapiens, UniProt P11308 1-479); conditions: protein: recombinant; tags: N-terminal GST; dsDNA, one strand shown
# T4 sequence: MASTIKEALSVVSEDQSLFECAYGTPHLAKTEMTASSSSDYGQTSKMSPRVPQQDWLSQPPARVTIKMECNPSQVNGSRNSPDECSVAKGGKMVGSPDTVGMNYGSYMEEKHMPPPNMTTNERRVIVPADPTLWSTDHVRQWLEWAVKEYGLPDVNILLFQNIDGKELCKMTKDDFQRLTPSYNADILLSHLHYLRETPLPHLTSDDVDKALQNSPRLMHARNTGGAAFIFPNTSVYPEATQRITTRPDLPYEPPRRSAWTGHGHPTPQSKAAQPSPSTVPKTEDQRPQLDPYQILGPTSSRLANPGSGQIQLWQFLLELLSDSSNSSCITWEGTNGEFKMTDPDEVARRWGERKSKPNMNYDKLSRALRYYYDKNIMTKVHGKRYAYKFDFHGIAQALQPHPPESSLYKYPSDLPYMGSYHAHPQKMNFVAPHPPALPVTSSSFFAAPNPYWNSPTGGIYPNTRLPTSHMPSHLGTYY
# Procedure, shortened: as §1
# ELF1 = ELF1 (Homo sapiens, UniProt P32519 1-619); conditions: protein: recombinant; tags: N-terminal GST; dsDNA, one strand shown
# Procedure, shortened: as §1
# EHF = target: T5, EHF (Homo sapiens, UniProt Q9NZC4 1-300); conditions: protein: recombinant; tags: N-terminal GST; dsDNA, one strand shown
# T5 sequence: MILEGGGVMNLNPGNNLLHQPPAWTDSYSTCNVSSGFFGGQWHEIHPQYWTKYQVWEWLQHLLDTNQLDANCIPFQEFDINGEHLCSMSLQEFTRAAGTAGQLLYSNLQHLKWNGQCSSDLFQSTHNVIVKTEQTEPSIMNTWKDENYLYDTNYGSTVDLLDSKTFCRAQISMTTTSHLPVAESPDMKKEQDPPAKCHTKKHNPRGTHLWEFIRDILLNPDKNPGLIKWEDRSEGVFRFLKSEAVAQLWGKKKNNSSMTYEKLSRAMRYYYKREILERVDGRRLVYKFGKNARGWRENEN
# Procedure, shortened: as §1
# SPI1 = SPI1 (Homo sapiens, UniProt P17947 1-270); conditions: protein: recombinant; tags: N-terminal GST; dsDNA, one strand shown
# Procedure, shortened: as §1
# SPIB = SPIB (Homo sapiens, UniProt Q01892 1-262); conditions: protein: recombinant; tags: N-terminal GST; dsDNA, one strand shown
# Procedure, shortened: as §1
# ELK3 = target: T6, ELK3 (Homo sapiens, UniProt P41970 1-407); conditions: protein: recombinant; tags: N-terminal GST; dsDNA, one strand shown
# T6 sequence: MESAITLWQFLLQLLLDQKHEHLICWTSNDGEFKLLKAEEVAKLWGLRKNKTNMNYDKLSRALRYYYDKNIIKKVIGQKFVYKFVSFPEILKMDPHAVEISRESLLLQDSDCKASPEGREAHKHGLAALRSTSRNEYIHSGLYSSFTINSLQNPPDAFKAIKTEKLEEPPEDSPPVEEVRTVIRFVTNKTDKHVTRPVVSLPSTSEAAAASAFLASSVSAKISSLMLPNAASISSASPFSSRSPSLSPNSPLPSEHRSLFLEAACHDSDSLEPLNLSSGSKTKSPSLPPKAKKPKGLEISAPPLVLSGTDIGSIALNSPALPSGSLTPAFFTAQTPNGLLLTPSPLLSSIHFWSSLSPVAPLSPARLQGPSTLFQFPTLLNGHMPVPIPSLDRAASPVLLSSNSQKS
# Procedure, shortened: as §1
# FEV = target: T7, FEV (Homo sapiens, UniProt Q99581 1-238); conditions: protein: recombinant; tags: N-terminal GST; dsDNA, one strand shown
# T7 sequence: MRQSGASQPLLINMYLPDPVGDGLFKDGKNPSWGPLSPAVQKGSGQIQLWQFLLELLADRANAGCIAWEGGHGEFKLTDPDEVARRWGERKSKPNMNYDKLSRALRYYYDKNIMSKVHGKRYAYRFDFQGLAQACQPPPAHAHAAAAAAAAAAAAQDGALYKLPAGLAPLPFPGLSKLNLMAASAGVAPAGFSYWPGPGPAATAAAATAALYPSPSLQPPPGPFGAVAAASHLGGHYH
# Procedure, shortened: as §1
# ETV5 = ETV5 (Homo sapiens, UniProt P41161 1-510); conditions: protein: recombinant; tags: N-terminal GST; dsDNA, one strand shown
# Procedure, shortened: as §1
# HSF1 = HSF1 (Homo sapiens, UniProt Q00613 1-529); conditions: protein: recombinant; tags: N-terminal GST; chain copies: 3; dsDNA, one strand shown
# Procedure, shortened: as §1
# SPIC = target: T8, SPIC (Homo sapiens, UniProt Q8N5J4 1-248); conditions: protein: recombinant; tags: N-terminal GST; dsDNA, one strand shown
# T8 sequence: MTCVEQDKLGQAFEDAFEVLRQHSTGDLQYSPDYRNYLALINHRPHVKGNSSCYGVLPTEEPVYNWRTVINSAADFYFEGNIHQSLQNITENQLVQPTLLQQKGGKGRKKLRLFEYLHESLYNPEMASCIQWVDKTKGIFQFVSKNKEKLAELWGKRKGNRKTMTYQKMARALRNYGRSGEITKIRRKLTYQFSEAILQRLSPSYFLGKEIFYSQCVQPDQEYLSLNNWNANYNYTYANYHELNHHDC
# Procedure, shortened: as §1
# ELF4 = ELF4 (Homo sapiens, UniProt Q99607 1-663); conditions: protein: recombinant; tags: N-terminal GST; dsDNA, one strand shown
# Procedure, shortened: as §1
# ELK4 = target: T9, ELK4 (Homo sapiens, UniProt P28324-2 1-405); conditions: protein: recombinant; tags: N-terminal GST; dsDNA, one strand shown
# T9 sequence: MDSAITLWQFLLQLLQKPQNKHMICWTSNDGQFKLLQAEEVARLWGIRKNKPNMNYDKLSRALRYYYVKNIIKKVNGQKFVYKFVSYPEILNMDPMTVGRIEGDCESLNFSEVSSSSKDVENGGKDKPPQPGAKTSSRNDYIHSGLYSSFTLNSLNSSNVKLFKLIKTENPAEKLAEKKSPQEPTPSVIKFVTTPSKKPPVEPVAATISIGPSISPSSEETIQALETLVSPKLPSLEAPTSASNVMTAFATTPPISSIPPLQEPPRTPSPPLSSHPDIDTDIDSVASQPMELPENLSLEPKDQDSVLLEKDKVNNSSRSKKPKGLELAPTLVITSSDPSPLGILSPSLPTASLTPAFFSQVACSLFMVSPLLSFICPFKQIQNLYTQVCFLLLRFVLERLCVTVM
# Procedure, shortened: as §1
# ETV2 = target: T10, ETV2 (Homo sapiens, UniProt O00321 1-342); conditions: protein: recombinant; tags: N-terminal GST; dsDNA, one strand shown
# T10 sequence: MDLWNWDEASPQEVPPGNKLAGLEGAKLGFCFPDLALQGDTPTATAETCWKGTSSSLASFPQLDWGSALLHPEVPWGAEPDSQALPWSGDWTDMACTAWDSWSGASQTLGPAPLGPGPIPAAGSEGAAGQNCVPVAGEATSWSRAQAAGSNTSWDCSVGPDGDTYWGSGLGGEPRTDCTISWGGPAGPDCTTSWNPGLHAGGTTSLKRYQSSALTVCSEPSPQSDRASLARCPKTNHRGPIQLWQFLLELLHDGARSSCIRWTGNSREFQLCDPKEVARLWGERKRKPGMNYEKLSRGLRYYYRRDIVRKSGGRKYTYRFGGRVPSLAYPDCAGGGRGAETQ
# Procedure, shortened: as §1
# ELF3 = target: T11, ELF3 (Homo sapiens, UniProt P78545 1-371); conditions: protein: recombinant; tags: N-terminal GST; dsDNA, one strand shown
# T11 sequence: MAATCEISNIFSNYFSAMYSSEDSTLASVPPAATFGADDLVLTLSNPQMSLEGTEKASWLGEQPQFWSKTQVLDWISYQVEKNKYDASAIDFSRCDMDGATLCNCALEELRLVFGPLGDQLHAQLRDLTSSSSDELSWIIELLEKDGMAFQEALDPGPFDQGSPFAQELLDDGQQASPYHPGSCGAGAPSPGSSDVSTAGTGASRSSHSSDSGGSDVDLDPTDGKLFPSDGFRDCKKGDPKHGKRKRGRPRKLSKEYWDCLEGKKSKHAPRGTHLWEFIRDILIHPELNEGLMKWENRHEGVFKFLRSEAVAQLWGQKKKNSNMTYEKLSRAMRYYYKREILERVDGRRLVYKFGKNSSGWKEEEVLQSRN
# Procedure, shortened: as §1
# CRX = CRX (Homo sapiens, UniProt O43186 1-299); conditions: protein: recombinant; tags: N-terminal GST; dsDNA, one strand shown
# Procedure, shortened: as §1
# ETV1 = ETV1 (Homo sapiens, UniProt P50549 1-477); conditions: protein: recombinant; tags: N-terminal GST; dsDNA, one strand shown
# Procedure, shortened: as §1
# Sequence of ETV5 (P41161 whole entry): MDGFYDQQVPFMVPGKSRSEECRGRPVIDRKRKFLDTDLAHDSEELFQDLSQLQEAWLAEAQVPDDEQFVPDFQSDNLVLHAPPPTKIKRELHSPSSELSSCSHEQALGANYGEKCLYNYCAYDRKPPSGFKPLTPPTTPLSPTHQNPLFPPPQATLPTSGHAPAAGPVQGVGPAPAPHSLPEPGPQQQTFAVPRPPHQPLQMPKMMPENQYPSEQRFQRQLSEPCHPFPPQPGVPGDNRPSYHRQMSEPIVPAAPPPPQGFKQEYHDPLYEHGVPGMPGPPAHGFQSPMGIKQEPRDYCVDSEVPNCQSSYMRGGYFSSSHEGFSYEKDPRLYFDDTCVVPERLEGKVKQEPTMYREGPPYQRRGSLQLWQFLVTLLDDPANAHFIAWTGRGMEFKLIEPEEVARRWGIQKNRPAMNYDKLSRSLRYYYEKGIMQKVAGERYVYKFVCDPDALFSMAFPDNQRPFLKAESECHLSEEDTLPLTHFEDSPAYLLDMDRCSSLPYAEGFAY
# Sequence of CRX (O43186 whole entry): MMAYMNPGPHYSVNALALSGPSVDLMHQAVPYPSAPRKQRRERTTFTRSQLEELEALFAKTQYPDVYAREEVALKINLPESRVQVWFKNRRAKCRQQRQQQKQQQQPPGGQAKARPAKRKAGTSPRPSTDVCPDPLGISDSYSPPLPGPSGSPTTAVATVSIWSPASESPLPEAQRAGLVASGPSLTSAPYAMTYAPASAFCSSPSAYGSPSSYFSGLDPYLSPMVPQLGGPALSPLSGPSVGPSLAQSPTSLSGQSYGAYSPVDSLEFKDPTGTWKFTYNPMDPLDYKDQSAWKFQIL
# Sequence of HSF1 (Q00613 whole entry): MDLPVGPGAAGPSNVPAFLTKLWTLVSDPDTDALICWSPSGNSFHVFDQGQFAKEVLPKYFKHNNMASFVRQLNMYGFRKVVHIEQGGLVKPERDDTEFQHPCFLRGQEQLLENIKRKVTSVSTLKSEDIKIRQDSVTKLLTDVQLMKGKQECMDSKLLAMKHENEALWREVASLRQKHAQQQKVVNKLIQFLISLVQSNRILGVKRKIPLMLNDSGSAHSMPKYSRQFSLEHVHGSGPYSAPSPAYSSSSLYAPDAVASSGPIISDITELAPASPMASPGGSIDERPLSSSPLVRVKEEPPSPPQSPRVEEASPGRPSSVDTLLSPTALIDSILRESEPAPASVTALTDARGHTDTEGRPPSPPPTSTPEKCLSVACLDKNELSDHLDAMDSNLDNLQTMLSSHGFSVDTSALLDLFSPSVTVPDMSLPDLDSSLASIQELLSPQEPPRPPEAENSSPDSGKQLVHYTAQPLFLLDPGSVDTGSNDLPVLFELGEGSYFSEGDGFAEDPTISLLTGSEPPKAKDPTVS
# Sequence of SPIB (Q01892 whole entry): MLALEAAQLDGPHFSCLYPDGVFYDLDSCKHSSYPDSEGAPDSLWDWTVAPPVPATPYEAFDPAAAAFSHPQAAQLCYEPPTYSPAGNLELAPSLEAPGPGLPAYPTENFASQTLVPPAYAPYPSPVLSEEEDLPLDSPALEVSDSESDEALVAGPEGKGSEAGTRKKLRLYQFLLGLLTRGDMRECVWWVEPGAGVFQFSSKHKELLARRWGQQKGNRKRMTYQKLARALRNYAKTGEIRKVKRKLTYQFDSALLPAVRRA
# Sequence of ELF4 (Q99607 whole entry): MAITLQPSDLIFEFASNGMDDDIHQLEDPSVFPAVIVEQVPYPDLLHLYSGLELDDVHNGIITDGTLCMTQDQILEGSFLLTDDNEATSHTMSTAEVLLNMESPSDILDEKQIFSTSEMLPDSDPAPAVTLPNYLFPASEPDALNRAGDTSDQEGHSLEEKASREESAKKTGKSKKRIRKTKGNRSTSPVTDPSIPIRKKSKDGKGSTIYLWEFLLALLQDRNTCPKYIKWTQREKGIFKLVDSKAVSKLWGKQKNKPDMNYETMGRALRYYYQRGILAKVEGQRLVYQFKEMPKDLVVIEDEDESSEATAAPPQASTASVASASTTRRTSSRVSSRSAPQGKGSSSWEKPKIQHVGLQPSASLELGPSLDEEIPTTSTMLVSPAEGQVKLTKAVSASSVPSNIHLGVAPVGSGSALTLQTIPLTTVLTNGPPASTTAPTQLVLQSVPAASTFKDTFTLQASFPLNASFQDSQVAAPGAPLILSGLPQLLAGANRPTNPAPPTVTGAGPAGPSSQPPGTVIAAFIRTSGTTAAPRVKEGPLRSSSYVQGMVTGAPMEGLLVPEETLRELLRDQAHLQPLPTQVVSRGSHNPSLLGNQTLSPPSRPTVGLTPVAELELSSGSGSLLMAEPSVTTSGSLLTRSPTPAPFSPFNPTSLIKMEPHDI
# Sequence of ELF1 (P32519 whole entry): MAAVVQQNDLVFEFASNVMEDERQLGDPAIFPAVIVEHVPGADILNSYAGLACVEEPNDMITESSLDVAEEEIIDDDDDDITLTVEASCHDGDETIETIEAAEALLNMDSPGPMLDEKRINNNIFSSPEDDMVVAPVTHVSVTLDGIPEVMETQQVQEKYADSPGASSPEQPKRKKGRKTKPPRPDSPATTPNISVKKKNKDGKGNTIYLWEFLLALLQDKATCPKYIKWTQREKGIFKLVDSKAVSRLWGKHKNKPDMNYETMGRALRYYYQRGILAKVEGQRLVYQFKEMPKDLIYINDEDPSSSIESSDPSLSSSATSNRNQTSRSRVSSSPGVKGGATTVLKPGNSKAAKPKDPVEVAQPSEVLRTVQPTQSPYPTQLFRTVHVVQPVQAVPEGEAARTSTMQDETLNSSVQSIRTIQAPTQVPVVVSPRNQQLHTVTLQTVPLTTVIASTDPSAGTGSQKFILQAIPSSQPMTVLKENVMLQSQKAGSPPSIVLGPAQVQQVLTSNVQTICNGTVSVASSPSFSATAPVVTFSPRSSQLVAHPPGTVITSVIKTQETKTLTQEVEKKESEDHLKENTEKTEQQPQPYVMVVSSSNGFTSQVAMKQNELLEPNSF
# Sequence of ETV1 (P50549 whole entry): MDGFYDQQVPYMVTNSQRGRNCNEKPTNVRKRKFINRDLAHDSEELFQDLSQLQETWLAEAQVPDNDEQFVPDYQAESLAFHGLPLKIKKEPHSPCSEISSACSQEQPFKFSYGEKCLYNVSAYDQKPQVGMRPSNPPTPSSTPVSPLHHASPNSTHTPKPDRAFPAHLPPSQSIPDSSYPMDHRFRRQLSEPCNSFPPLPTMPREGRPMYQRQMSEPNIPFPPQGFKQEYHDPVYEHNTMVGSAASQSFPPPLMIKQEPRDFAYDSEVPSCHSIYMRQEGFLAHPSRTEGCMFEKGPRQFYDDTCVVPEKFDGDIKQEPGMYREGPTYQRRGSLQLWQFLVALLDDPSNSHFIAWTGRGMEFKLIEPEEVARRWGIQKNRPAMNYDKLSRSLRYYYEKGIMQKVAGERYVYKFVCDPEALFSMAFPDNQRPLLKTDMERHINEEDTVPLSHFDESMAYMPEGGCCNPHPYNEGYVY
sequence,measurement,setting,value
ATTTCT,binding signal,FLI1,"1.45 fold enrichment (6-mer frequency, TF over GST control)"
same,binding signal,ELK1,"1.51 fold enrichment (6-mer frequency, TF over GST control)"
same,binding signal,GABPA,"1.51 fold enrichment (6-mer frequency, TF over GST control)"
same,binding signal,ERG,"1.5 fold enrichment (6-mer frequency, TF over GST control)"
same,binding signal,ELF1,"1.48 fold enrichment (6-mer frequency, TF over GST control)"
same,binding signal,EHF,"1.3 fold enrichment (6-mer frequency, TF over GST control)"
same,binding signal,SPI1,"1.47 fold enrichment (6-mer frequency, TF over GST control)"
same,binding signal,SPIB,"1.43 fold enrichment (6-mer frequency, TF over GST control)"
same,binding signal,ELK3,"1.32 fold enrichment (6-mer frequency, TF over GST control)"
same,binding signal,FEV,"1.43 fold enrichment (6-mer frequency, TF over GST control)"
same,binding signal,ETV5,"1.39 fold enrichment (6-mer frequency, TF over GST control)"
same,binding signal,HSF1,"2.3 fold enrichment (6-mer frequency, TF over GST control)"
same,binding signal,SPIC,"1.49 fold enrichment (6-mer frequency, TF over GST control)"
same,binding signal,ELF4,"1.4 fold enrichment (6-mer frequency, TF over GST control)"
same,binding signal,ELK4,"1.66 fold enrichment (6-mer frequency, TF over GST control)"
same,binding signal,ETV2,"1.4 fold enrichment (6-mer frequency, TF over GST control)"
same,binding signal,ELF3,"1.76 fold enrichment (6-mer frequency, TF over GST control)"
same,binding signal,CRX,"1.68 fold enrichment (6-mer frequency, TF over GST control)"
same,binding signal,ETV1,"1.51 fold enrichment (6-mer frequency, TF over GST control)"
